# Bioassay records (PubChem BioAssay)
# FXN GAA850 act – increases GAA850 frataxin promoter reporter activity; activation, % at 6 µM; AID 540364; HEK293 lucGAA850 FXN promoter luciferase reporter, 24 h; percent of 10 µM SAHA response; 0.56% of 360,000 active;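 active = activation above the average of all compounds screened plus 3 SD, cutoff fixed separately per campaign, cut at about 7.5% in these data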;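 note: 0% = DMSO wells and 100% = 10 µM SAHA wells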
# PAX8 reporter – lowers PAX8-driven luciferase in RMG-I cells; RMG-I TPO-luciferase reporter, SteadyGlo, 24 h; inhibition, % at 12.6 µM; 1.2% of 360,000 active;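 active = mean replicate inhibition at least 60% with every replicate also reaching 60%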;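 note: luciferase light reporting Pax8 driven TPO promoter activity; plate controls were median of neutral control wells for no effect and mitoxantrone controls for full effect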
# CFTR F508del cor – correctors of CFTR F508del function in bronchial epithelial cells; CFBE cells, YFP halide quenching; stimulated with forskolin plus potentiator P3; % fluorescence drop versus neutral controls; activity (quench increase), % at 7.58 µM; 0.36% of 350,000 active;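 active = mean added fluorescence quench of at least 8% versus neutral control, with both replicates also reaching 8%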;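 note: cells transiently co-express mutant CFTR-F508del with the halide-sensitive YFP; corrector assay measuring rescue of mutant channel to the surface after 24 h compound exposure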
# EWS-Fli inh – inhibitors of EWS/Fli oncoprotein transcriptional activity. A673 NR0B1-luciferase reporter, viability-normalised. inhibition, % at 12.6 µM. 0.67% of 350,000 active;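 active = mean inhibition of at least 50% after viability correction, with every replicate also passing that limit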;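 note: firefly luciferase signal divided by Alamar Blue viability fluorescence both relative to DMSO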
# HIV Env fusion – HIV envelope-mediated fusion inhibition; HeLa-JRFL Env/CEM21 cell fusion, luciferase; inhibition, % at 12.3 µM; 1.1% of 360,000 active;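 active = mean replicate inhibition score of at least 50 and every replicate individually at or above 50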;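 note: 0% = plate neutral controls and 100% = maraviroc near 300 nM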
# * marks the source's active call; other numbers are inactive results; u = inconclusive; x = no result given; ! = not active in a repeat; [ ] = remark or other dose. Most compounds without a hit are left out; they make up all but 2.5% or so of the library.
SMILES,FXN GAA850 act,PAX8 reporter,CFTR F508del cor,EWS-Fli inh,HIV Env fusion
CCN(CCn1cccn1)C(=O)CC1C(=O)NCCN1CC1CCCCC1 (centres undefined),1,0,-2,-31,-5
CCCCC(O)(CCCC)C(=O)NN(C(=O)OCC)c1ccccc1,-2,13,x,x,-43
Cn1c(=O)cc(OCCCC(=O)NCc2ccccn2)c2ccccc21,3,17,x,x,-4
CCC(=O)Nc1ccc2c(c1)C(=O)N(C)C[C@H](OC)[C@@H](C)CN(C(=O)Cc1ccccn1)[C@@H](C)CO2,x,-10,-1,-10,x
CC(c1ccco1)N(C(=O)C12CC3(C)CC(C)(CC(C)(C3)C1)C2)c1ccccn1 (centres undefined),3,x,x,x,76*
Cc1ccc(-n2nc3c(=O)n(CC(=O)NCCc4cccs4)nc(C)c3c2C)cc1,-1,37,2,x,12
Cc1cc(NC2CCCCC2)nc(NCc2ccccc2)n1,-1,23,-22,29,54*
CNC[C@H]1OCCCC[C@@H](C)Oc2ccc(NS(=O)(=O)c3ccc(C)cc3)cc2C(=O)N([C@H](C)CO)C[C@H]1C,x,5,0,-3,27[16.7 µM]
COc1ccc([Si](C)(C)[C@@H]2[C@@H](CCO)O[C@]3(C(=O)N4c5c(cc(OC)cc53)C(C)=CC4(C)C)[C@H]2C)cc1,x,106*,-10,31,90*[16.7 µM]
COc1ccc(CCN2C(=S)NC3CC2(C)Oc2ccc([N+](=O)[O-])cc23)cc1OC (centres undefined),0,x,x,x,59*
C[C@@H]1CCCCO[C@H](CN(C)C(=O)Nc2ccc(F)cc2)[C@H](C)CN([C@H](C)CO)C(=O)c2cc(NC(=O)Cc3ccccc3)ccc2O1,x,0,0,3,-42[16.7 µM]
C[C@H](CO)N1C[C@H](C)[C@H](CN(C)Cc2cccc(F)c2)Oc2ncc(C#CCc3ccccc3)cc2C1=O,x,x,-1,12,x
O=C(CN(c1ccc(Br)cc1)S(=O)(=O)c1ccc(Cl)c([N+](=O)[O-])c1)NCCc1ccccc1,1,-11,4,13,-6
COc1ccccc1NC(=O)N1CCCCN2[C@H](C1)[C@@H](c1ccc(-c3cccc(C#N)c3)cc1)[C@@H]2CO,x,83*,-1,9,x
Cc1ccc(S(=O)(=O)N(C)C[C@H]2Oc3cc(C#Cc4ccncc4)ccc3S(=O)(=O)N([C@@H](C)CO)C[C@H]2C)cc1,x,104*,-3,19,x
CO[C@@H]1CN(C)C(=O)c2ccc(NC(=O)C3CC3)cc2OC[C@H](C)N(CCC(F)(F)F)C[C@H]1C,x,10,3,10,x
C[C@H](CO)N1C[C@H](C)[C@@H](CN(C)Cc2ccncc2)Oc2ccc(NC(=O)CCC(F)(F)F)cc2C1=O,x,2,1,-5,2[16.7 µM]
COC(=O)COc1ccc(/C=N/NC(=O)c2ccc(N(Cc3ccccc3)S(C)(=O)=O)cc2)cc1,1,62*,-1,36,4
C[C@H]1CN([C@@H](C)CO)C(=O)Cc2cc(N(C)C)ccc2O[C@@H]1CN(C)C(=O)Nc1ccc(C(F)(F)F)cc1,x,-7,-1,6,13[16.7 µM]
CC1(C(=O)O)CCCN1C(=O)c1ccccc1OC(F)(F)F (centres undefined),0,73*,1,-12,-4
Cc1ccnc(N2C(=O)c3cccc4c([N+](=O)[O-])ccc(c34)C2=O)c1,-2,x,23*,66*,x
CC(NC(=O)CN(c1cccc(C(F)(F)F)c1)S(=O)(=O)c1ccc(Cl)c([N+](=O)[O-])c1)c1ccccc1 (centres undefined),-2,61*,-6,60*,x
C=CCn1c(COc2ccccc2)nnc1SCc1ccc(C#N)cc1,-1,x,x,x,x
Cc1ccc(S(=O)(=O)N(C)C[C@@H]2Oc3ccc(NS(=O)(=O)c4ccc(Cl)cc4)cc3CC(=O)N([C@H](C)CO)C[C@@H]2C)cc1,x,27,2,0,56*[16.7 µM]
COc1ccccc1NC(=O)N1CCCCN2[C@H](CO)[C@@H](c3ccc(-c4ccccc4)cc3)[C@@H]2C1,x,16,-1,4,x
SMILES,FXN GAA850 act,PAX8 reporter,CFTR F508del cor,EWS-Fli inh,HIV Env fusion
C[C@@H]1CN([C@H](C)CO)C(=O)c2cc(NS(=O)(=O)c3ccc(Cl)cc3)ccc2O[C@@H](C)CCCCO[C@@H]1CN(C)S(=O)(=O)c1cccs1,x,13,-2,0,-8[16.7 µM]
C[C@H]1CCCCO[C@@H](CN(C)C)[C@@H](C)CN([C@@H](C)CO)C(=O)c2cc(NC(=O)Nc3ccc(C(F)(F)F)cc3)ccc2O1,x,88*,0,-6,9[16.7 µM]
O=C(Nc1ncnc2c1C(c1ccccc1)c1c(ccc3ccccc13)O2)c1ccccc1 (centres undefined),-2,32,0,26,1
C[C@@H]1CN([C@@H](C)CO)C(=O)c2cc(NC(=O)Nc3ccc(C(F)(F)F)cc3)ccc2O[C@@H](C)CCCCO[C@@H]1CN(C)Cc1ccccc1,x,79*,5,-3,44[16.7 µM]
Cc1nc2nc(C)c(CCC(=O)N3CCN(c4ccccn4)CC3)c(C)n2n1,-2,x,x,x,-5
CO[C@@H]1CN(C)C(=O)c2ccc(NS(C)(=O)=O)cc2OC[C@H](C)N(C(=O)C2CCCC2)C[C@H]1C,x,-21,-2,x,x
c1ccc(OCc2nn3c(C4CCCCC4)nnc3s2)cc1,2,x,x,x,63*
Cc1ccccc1COC(=O)c1cc([N+](=O)[O-])ccc1N1CCOCC1,0,24,-4,x,23
CCOc1nc(C)ccc1-c1noc(-c2ccccn2)n1,7,x,x,x,x
C1CCC(C(CC2CCCCN2)C2CCCCC2)CC1 (centres undefined),-7,-4,9.9*!,u,-7
COc1cccc(-c2ccc(C3[C@H]4CNC[C@@H]3N4Cc3ccc(F)cc3)cc2)c1 (some centres undefined),x,-1,-1,63*!,x
COc1cccc(S(=O)(=O)N(C)C[C@H]2Oc3cc(C#CCC(C)C)ccc3S(=O)(=O)N([C@H](C)CO)C[C@H]2C)c1,x,x,-3,20,73*[16.7 µM]
C[C@H](CO)N1C[C@H](C)[C@H](CN(C)S(=O)(=O)c2ccccc2)Oc2ccc(NC(=O)Cc3ccccc3)cc2CC1=O,x,7,1,0,92*[16.7 µM]
O=C(C[C@H]1CC[C@@H]2[C@H](COC[C@H](O)CN2C(=O)c2ccccc2F)O1)NCc1ccc(-c2ccccc2)cc1,x,x,-1,x,x
O=C(C[C@H]1CC[C@@H]2[C@H](COC[C@H](O)CN2CCC(F)(F)F)O1)NCc1ccc(Oc2ccccc2)cc1,x,29,3,2,-21[16.7 µM]
COc1ccc(CN(C)C[C@H]2OCCCC[C@H](C)Oc3ccc(NC(=O)Nc4ccccc4)cc3C(=O)N([C@H](C)CO)C[C@H]2C)cc1,x,7,0,65*,-44[16.7 µM]
CC=Cc1ccc2n(c1=O)C[C@H]1[C@H](CO)[C@@H](C(=O)NCC(F)(F)F)N(CCC)[C@@H]21 (mixture of isomers),x,0,1,4,x
CN(C)c1ccc(CNC(=O)C2(C)Cc3c(-c4ccc5c(c4)OCO5)ccnc3O2)cc1 (centres undefined),-6,26,1,59*,-21
COCC(C)n1c(SCC(=O)N2CC(=O)Nc3ccccc32)nc2ccccc2c1=O (centres undefined),4,21,15*,10,x
